Measured values published in PubChem BioAssay.
Results with a measured potency or affinity are listed apart. Results filed as inconclusive are left out. Active and inactive are the calls of the source. Unless noted, no rule for the calls is given here.

Tests used:
[1] = cytotoxicity in PAX8-dependent RMG-1 cells, dose response, cell-based, cherry-pick (AID 687029;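 active = signal drop whose fitted half-maximal concentration is at most twice the top valid dose, in every test run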;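 also: cells exposed to compound for 96 hours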)
[2] = cytotoxicity in IOSE-T80 ovarian epithelial cells, dose response, selectivity assay for PAX8 inhibitor project, cell-based, cherry-pick (AID 687032;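 active = fitted half-maximal concentration for viability loss no higher than twice the top valid dose, in every repeat run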;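 also: cells exposed to compound for 96 h before reading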)
[3] = inhibitors of CMV-promoter luciferase reporter, dose response, counter-screen for Pax8 inhibitor project, cell-based, HEK293, luminescence, dry powder (AID 743020;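 active = signal-lowering compounds whose fitted half-maximal concentration is at or below twice the top tested dose in every run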;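 also: HEK293 cells stably expressing the CMV luciferase reporter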)
[4] = non-specific cell cytotoxicity, dose response, cytotoxicity control for PAX8 inhibitor project, plate reader, dry powder samples (AID 743021)
[5] = IGROV1 ovarian cancer cell cytotoxicity, dose response, PAX8 inhibitor project, plate reader, dry powder samples (AID 743043);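 also: more negative means fewer viable cells or more cytotoxicity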
[6] = IOSE-T80 ovarian epithelial cell cytotoxicity, dose response, cytotoxicity control for PAX8 inhibitor project, plate reader, dry powder samples (AID 743045);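 also: more negative values mean more cell killing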
[7] = A2780 ovarian cancer cell cytotoxicity, dose response, cytotoxicity control, plate reader, dry powder samples (AID 743046)
[8] = cytotoxicity in OVCAR8 ovarian cancer cells, dose response, PAX8 project, cell-based, plate reader, dry powder samples (AID 743197)

Measured: outcome

C[C@H](CO)N1C[C@H](C)[C@H](CN(C)Cc2ccc(C(F)(F)F)cc2)OCCCC[C@H](C)Oc2ccc(NC(=O)Nc3ccccc3)cc2C1=O
inactive: [1] | [2] | [3] | [4] | [5] | [6]

CCSCCc1nnc(NC(=O)Nc2cccc(C(F)(F)F)c2)s1
inactive: [1] | [2] | [3] | [4] | [5] | [6]

C[C@@H]1CCCCO[C@@H](CN(C)Cc2ccc(Cl)c(Cl)c2)[C@H](C)CN([C@H](C)CO)C(=O)c2cc(NC(=O)c3ccccc3)ccc2O1
inactive: [1] | [2] | [3] | [4] | [5] | [6]

C[C@@H]1CCCCO[C@@H](CN(C)C(=O)c2ccccc2)[C@H](C)CN([C@H](C)CO)C(=O)c2cc(NC(=O)Nc3ccc(C(F)(F)F)cc3)ccc2O1
inactive: [1] | [2] | [3] | [4] | [5] | [6] | [7]

C[C@H]1CN([C@@H](C)CO)S(=O)(=O)c2ccc(C#Cc3ccccc3F)cc2O[C@@H]1CN(C)CC1CCOCC1
inactive: [1] | [2] | [3] | [4] | [5] | [6]

COc1ccc(S(=O)(=O)Nc2ccc3c(c2)C(=O)N([C@@H](C)CO)C[C@H](C)[C@@H](CN(C)Cc2ccc(C(F)(F)F)cc2)OCCCC[C@@H](C)O3)cc1
inactive: [1] | [2] | [3] | [4] | [5] | [6]

COc1ccccc1-c1ccc2c(c1)[C@H]1[C@H](CCN1C(=O)C1CCCCC1)[C@@H](CO)N2
inactive: [1] | [2] | [3] | [4] | [5] | [6]

COc1ccc(S(=O)(=O)N2CCCCN3[C@H](CO)[C@@H](c4ccc(C#CC(C)C)cc4)[C@H]3C2)cc1
inactive: [1] | [2] | [3] | [4] | [5] | [6]

CC(C)NC(=O)N1Cc2cc(C(=O)NCC(F)(F)F)nc(-c3cccc(-c4cc5ccccc5o4)c3)c2[C@H]1CCO
inactive: [1] | [2] | [3] | [4] | [5] | [6]

C[C@@H]1CN([C@H](C)CO)C(=O)c2cccc(NC(=O)Nc3cccc4ccccc34)c2O[C@@H]1CN(C)S(=O)(=O)c1ccc(Cl)cc1
inactive: [1] | [2] | [3] | [4] | [5] | [6] | [7]

C[C@@H]1CCCCO[C@@H](CN(C)C(=O)Nc2ccc(C(F)(F)F)cc2)[C@H](C)CN([C@H](C)CO)C(=O)c2cc(NS(=O)(=O)c3ccc(F)cc3)ccc2O1
inactive: [1] | [2] | [3] | [4] | [5] | [6] | [7]

C[C@@H]1CCCCO[C@@H](CN(C)Cc2ccc(C(F)(F)F)cc2)[C@H](C)CN([C@H](C)CO)C(=O)c2cc(NC(=O)Nc3ccccc3)ccc2O1
inactive: [1] | [2] | [3] | [4] | [5] | [6]

C[C@@H]1CCCCO[C@H](CN(C)C(=O)C2CCCCC2)[C@H](C)CN([C@@H](C)CO)C(=O)c2cc(NS(=O)(=O)c3ccc(Cl)cc3)ccc2O1
inactive: [1] | [2] | [3] | [4] | [5] | [6]

C[C@@H]1CN([C@H](C)CO)C(=O)c2cc(NS(=O)(=O)c3ccccc3)ccc2O[C@@H](C)CCCCO[C@@H]1CN(C)CC1CCCCC1
inactive: [1] | [2] | [3] | [4] | [5] | [6] | [7]

C[C@H]1CN([C@@H](C)CO)S(=O)(=O)c2ccc(C#Cc3ccncc3)cc2O[C@H]1CN(C)C(=O)C1CCCCC1
inactive: [1] | [2] | [3] | [4] | [5] | [6] | [7]

C[C@@H]1CN([C@H](C)CO)C(=O)c2cc(NC(=O)Nc3ccc(F)cc3)ccc2O[C@@H](C)CCCCO[C@H]1CN(C)C(=O)Nc1ccc(C(F)(F)F)cc1
inactive: [1] | [2] | [3] | [4] | [5] | [6] | [7]

COc1ccc2c3c([nH]c2c1)[C@H](CO)N(C(=O)Nc1cccc(F)c1)CC31CCN(S(=O)(=O)c2cccc(C)c2)CC1
inactive: [1] | [2] | [3] | [4] | [5] | [6] | [7]

C[C@@H]1CN([C@@H](C)CO)C(=O)Cc2cc(NC(=O)Cc3cn(C)c4ccccc34)ccc2O[C@H]1CN(C)Cc1ccc(Oc2ccccc2)cc1
inactive: [1] | [2] | [3] | [4] | [5] | [6] | [7]

C[C@@H]1CCCCO[C@H](CN(C)Cc2ccc(C(F)(F)F)cc2)[C@H](C)CN([C@H](C)CO)C(=O)c2cc(NC(=O)c3ccccc3)ccc2O1
inactive: [1] | [2] | [3] | [4] | [5] | [6] | [7]

C[C@H](CO)N1C[C@H](C)[C@@H](CN(C)Cc2ccc(C(F)(F)F)cc2)OCCCC[C@H](C)Oc2ccc(NC(=O)Nc3ccc(F)cc3)cc2C1=O
inactive: [1] | [2] | [3] | [4] | [5] | [6]

C[C@@H]1CCCCO[C@@H](CN(C)C(=O)NC2CCCCC2)[C@H](C)CN([C@@H](C)CO)C(=O)c2cc(NC(=O)Nc3ccc(C(F)(F)F)cc3)ccc2O1
inactive: [1] | [2] | [3] | [4] | [5] | [6]

C[C@@H]1CCCCO[C@@H](CN(C)C(=O)Nc2cccc3ccccc23)[C@H](C)CN([C@H](C)CO)C(=O)c2cc(NS(=O)(=O)c3ccc(Cl)cc3)ccc2O1
inactive: [1] | [2] | [3] | [4] | [5] | [6]

C[C@@H]1CN([C@H](C)CO)C(=O)c2cc(NS(=O)(=O)c3ccc(F)cc3)ccc2O[C@@H](C)CCCCO[C@@H]1CN(C)CC1CCCCC1
inactive: [1] | [2] | [3] | [4] | [5] | [6]

C[C@@H]1CN([C@H](C)CO)C(=O)c2cc(NC(=O)Nc3ccc(C(F)(F)F)cc3)ccc2O[C@@H](C)CCCCO[C@H]1CN(C)S(=O)(=O)c1ccc(Cl)cc1
inactive: [1] | [2] | [3] | [4] | [5] | [6] | [7]

CC(=O)N1CCOc2ccc(S(=O)(=O)N3CCN(c4cccc(C(F)(F)F)c4)CC3)cc21
inactive: [1] | [2] | [3] | [4] | [5] | [6]

C[C@H]1CCCCO[C@H](CN(C)Cc2ccc(C(F)(F)F)cc2)[C@@H](C)CN([C@@H](C)CO)C(=O)c2cc(NS(=O)(=O)c3ccc(F)cc3)ccc2O1
inactive: [1] | [2] | [3] | [4] | [5] | [6] | [7]

C[C@@H]1CCCCO[C@H](CN(C)S(=O)(=O)c2ccc(Cl)cc2)[C@@H](C)CN([C@@H](C)CO)C(=O)c2cc(NS(=O)(=O)c3ccc(F)cc3)ccc2O1
inactive: [1] | [2] | [3] | [4] | [5] | [6]

C[C@@H]1CCCCO[C@@H](CN(C)S(=O)(=O)c2ccc(F)cc2)[C@H](C)CN([C@H](C)CO)C(=O)c2cc(NS(=O)(=O)c3ccc(Cl)cc3)ccc2O1
inactive: [1] | [2] | [3] | [4] | [5] | [6] | [7]

Cc1cccc(S(=O)(=O)N2C[C@@H](O)COC[C@@H]3O[C@@H](CC(=O)Nc4ccc(-c5ccccc5)cc4)CC[C@H]32)c1
inactive: [1] | [2] | [3] | [4] | [5] | [6]

C[C@H](NC(=O)C[C@@H]1C[C@@H]2c3cc(NC(=O)Nc4ccc(C(F)(F)F)cc4)ccc3O[C@@H]2[C@@H](CO)O1)c1ccccc1
inactive: [1] | [2] | [3] | [4] | [5] | [6]

C[C@@H]1CCCCO[C@H](CN(C)Cc2ccccc2)[C@@H](C)CN([C@@H](C)CO)C(=O)c2cc(NC(=O)Nc3ccc(C(F)(F)F)cc3)ccc2O1
inactive: [1] | [2] | [3] | [4] | [5] | [6] | [7]

C[C@H](CO)N1C[C@H](C)[C@H](CN(C)Cc2ccc(C(F)(F)F)cc2)OCCCC[C@H](C)Oc2ccc(NS(=O)(=O)c3ccc(F)cc3)cc2C1=O
inactive: [1] | [2] | [3] | [4] | [5] | [6] | [7]

COc1ccccc1C(=O)Nc1ccc2c(c1)C(=O)N(C)[C@@H]1CC[C@@H](CC(=O)NCc3ccc(Cl)c(Cl)c3)O[C@H]1CO2
inactive: [1] | [2] | [3] | [4] | [5] | [6] | [7]

C[C@@H]1CCCCO[C@@H](CN(C)C(=O)Nc2ccc(C(F)(F)F)cc2)[C@H](C)CN([C@H](C)CO)C(=O)c2cc(NS(=O)(=O)c3ccc(Cl)cc3)ccc2O1
inactive: [1] | [2] | [3] | [4] | [5] | [6] | [7]

COc1ccccc1C#Cc1ccc2c(c1)O[C@@H](CN(C)Cc1cncnc1)[C@H](C)CN([C@H](C)CO)S2(=O)=O
inactive: [1] | [2] | [3] | [4] | [5] | [6] | [7]

O=C(Nc1ccc(F)cc1)N1CC(=O)N2[C@@H](CO)[C@@H](c3ccc(C#Cc4ccc(F)cc4)cc3)[C@@H]2C1
inactive: [1] | [2] | [3] | [4] | [5] | [6] | [7]

CC(C)CC#Cc1ccc2c(c1)O[C@H](CN(C)S(=O)(=O)c1ccc(F)cc1)[C@@H](C)CN([C@@H](C)CO)S2(=O)=O
inactive: [1] | [2] | [3] | [4] | [5] | [6] | [7]

C[C@@H]1CN([C@H](C)CO)C(=O)c2cc(NS(=O)(=O)c3cccs3)ccc2O[C@@H](C)CCCCO[C@H]1CN(C)Cc1ccc(Cl)c(Cl)c1
inactive: [1] | [2] | [3] | [4] | [5] | [6] | [7] | [8]

Cc1ccc(S(=O)(=O)N(C)C[C@H]2Oc3cc(C#Cc4ccncc4)ccc3S(=O)(=O)N([C@H](C)CO)C[C@H]2C)cc1
inactive: [1] | [2] | [3] | [4] | [5] | [6] | [7]

C[C@@H]1CN([C@H](C)CO)C(=O)c2cc(NC(=O)c3ccccc3)ccc2O[C@@H](C)CCCCO[C@@H]1CN(C)Cc1ccc(C(F)(F)F)cc1
inactive: [1] | [2] | [3] | [4] | [5] | [6] | [7]
